# This is a sample that favours compounds with a hit; in the whole collection about 1.7% have one here.
# GLP-1R inv ag: acts as inverse agonist at human GLP-1 receptor; HEK293 GLP-1R CRE-luciferase, luminescence, 24 h; GLP-1R form is constitutively active; actives 1.6% (n = 410,000); P43220; Potency, µM (highest dose often 38.3 µM), for inactives: at the highest dose activity change, negative = inhibition, usual class: inhibitors; also: % is scaled to controls: 0 for no effect and ±100 for the full control effect; nearly all actives have a fitted effect of over 55% in size
#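 Inverse agonists were sought by their lowering of basal cAMP reporter luciferase output in HEK293 cells stably carrying constitutively active human GLP-1R, after 24 h compound treatment.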
# PTHR1 agonist: agonists of human PTHR1 parathyroid hormone receptor; actives 0.075% (n = 410,000); Potency, µM (series often up to 115 µM), for inactives: at the top dose activation, usual class: activators; HEK293 GP2 PTHR1 cells, GloSensor cAMP luminescence, 1 h; also: nearly all actives have a fitted effect of over 55% in size
# Target sequence (Q03431 whole entry, looked up): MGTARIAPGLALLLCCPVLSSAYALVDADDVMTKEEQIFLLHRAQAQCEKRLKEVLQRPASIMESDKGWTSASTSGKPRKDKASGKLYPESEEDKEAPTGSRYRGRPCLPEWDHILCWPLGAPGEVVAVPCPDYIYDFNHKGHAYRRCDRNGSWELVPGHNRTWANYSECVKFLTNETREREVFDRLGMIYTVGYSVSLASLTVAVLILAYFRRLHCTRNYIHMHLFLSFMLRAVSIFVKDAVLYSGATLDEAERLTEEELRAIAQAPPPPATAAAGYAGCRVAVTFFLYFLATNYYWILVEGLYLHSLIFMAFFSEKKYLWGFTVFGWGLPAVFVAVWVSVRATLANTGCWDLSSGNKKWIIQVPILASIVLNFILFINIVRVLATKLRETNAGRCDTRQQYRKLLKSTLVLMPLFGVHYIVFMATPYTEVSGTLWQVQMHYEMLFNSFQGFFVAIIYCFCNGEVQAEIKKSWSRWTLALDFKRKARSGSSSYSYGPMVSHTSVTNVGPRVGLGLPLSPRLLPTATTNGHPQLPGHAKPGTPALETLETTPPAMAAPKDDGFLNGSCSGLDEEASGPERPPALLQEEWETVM
#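 HEK-293-derived GP2 cells expressing PTHR1 and a GloSensor cAMP reporter, 3,000/well, plated overnight, given luciferin plus IBMX (each 0.5 mM as added) for 1 h at 37 °C, then compound for 1 h at 37 °C. Luminescence was read after 15 min at room temperature.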
# GLP-1R agonist: activates the human GLP-1 receptor | actives 0.007% (n = 380,000) | AID 624172 | P43220 | Potency, µM (highest dose often 45.6 µM), for the others: at the highest dose activation, most hits filed as activators | HEK293 GLP-1R CRE-luciferase, luminescence, 4-6 h; cells express a hypersensitive GLP-1R form; also: % of control where 0% means no effect
# HEK293 tox: cytotoxicity counter-screen for GLP-1 receptor inverse agonists; HEK293 cAMP-luciferase reporter cells, luminescence, 24 h; Potency, µM (top dose mostly 38.3 µM), for the others: at the highest dose activity change, negative = inhibition, most hits filed as inhibitors; actives 0.13% (n = 410,000);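 also: loss of luciferase light is scored as toxicity; % is scaled to controls: 0 for no effect and ±100 for the full control effect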
#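 MLSMR compounds, 24 hr on cells at 37 deg C/5% CO2; luminescence after luciferase reagent (12 min RT). Inhibition counted as the undesired cytotoxic outcome.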
# * marks the source's active call; other numbers are inactive results; i = inactive; ? = inconclusive; / = no result shown; ! = repeats disagree; [ ] = dose if it differs, or a comment. Calls follow the shape of the dose curve; as a rule, active = well fitted curve in the direction sought with a large enough effect; inconclusive = small, poorly fitted or top-dose-only effect, or another doubt; inactive = no such curve, though single readings can be large; an effect the other way counts as inactive or inconclusive. Potency is read from the fitted curve at half-maximal effect.
SMILES,GLP-1R inv ag,PTHR1 agonist,GLP-1R agonist,HEK293 tox
O=C(c1ccccc1)C1N=NCC1c1ccc(Cl)cc1 (configuration not stated),10µM*,-15%,17%,-7%
CCN1CCN(CCCNC(=O)c2ccc3c(c2)NC(=O)/C(=C\c2cccc(C)c2)S3)CC1,7.1µM*,-29%,0%,?
OC(COc1ccc2c(c1)OCO2)CN1CCCCC1 (configuration not stated),19%,-19%,-3%,-11%
CCCn1c(=N)n(CC(=O)c2cccs2)c2ccccc21,-10%,?,-4%,?
COc1ccc(-c2cc(C)no2)cc1S(=O)(=O)N1CCN(c2ccccc2F)CC1,10µM*!,-30%,8%,8%
Cc1ccccc1NC(=O)c1cccc(Cn2cc(Br)c([N+](=O)[O-])n2)c1,?,-30%,-1%,-3%
Cc1cc(C)cc(NC(=O)C2C3C=CC4(O3)C2C(=O)N(CCN2CCCCC2)C4C(=O)NC2CCCCC2)c1 (configuration not stated),-17%,18%,1%,6%
COC(=O)C1=C(C(=O)OC)[C@@H]2N(Cc3ccccc3)c3ccccc3[C@@]23C[C@@H](C(=O)OC)N(C(=O)c2cc(C)oc2C)C3=N1,11µM*,-23%,-3%,-3%
Cc1cccc(NC(=S)NNc2cccc(Cl)c2)c1,10µM*,-1%,9%,-11%
COc1ccc(S(=O)(=O)N2CCCc3ccccc32)cc1OC,?,-40%,13%,8%
COC(=O)C1=C(C)N=C2SC(C#N)=C(N)N2C1c1ccc(OCc2ccccc2)cc1 (configuration not stated),5µM*,?,-17%,142%
OC(CNCc1ccccc1)Cn1ccc2ccccc21 (configuration not stated),?,i,7%,11%
O=C(CSc1c2c(nc3ccc(Cl)cc13)CCCC2)N1CCCCC1,-17%,i,/,-23%
CC1CCCN(C(c2cccs2)c2nnnn2Cc2ccccc2)C1 (configuration not stated),11µM*,-8%[57.5 µM],6%,-3%
COc1ccc(CNC(=O)CCCN2C(=O)CSc3c2c(C)nn3-c2ccccc2)c(OC)c1,?,i,/,-29%
Cc1nnc(NC(=O)C2CC(=O)N(c3ccccc3)C2)s1 (configuration not stated),15%,i,2%,14%
C=CCC[C@H](Cc1ccc(F)cc1)C(=O)OC[C@@H](Cc1c[nH]c2ccccc12)NC(=O)[C@@H](CC=C)CC(=O)N[C@@H](CO)Cc1ccccc1,7.1µM*,7%,3%,?
O=C(Nc1ccc(Cl)c(S(=O)(=O)N2CCOCC2)c1)c1cc2ccccc2oc1=O,13%,-25%,0%,0%
COc1ccc(NC(=O)CN2CCN(CC(=O)Nc3ccccc3Cl)CC2)cc1Cl,?,-23%,23%,10%
CCC(=O)NC(c1ccco1)c1cc(Cl)c2cccnc2c1O (configuration not stated),7.1µM*,i,4%,?
CC(C(=O)Nc1cc(Cl)cc(Cl)c1)N1CCCC1 (configuration not stated),13µM*,i,13%,3%
COc1ccc2c(c1)CCc1c(C(=O)Nc3c(C)nn(Cc4ccccc4Cl)c3C)noc1-2,10µM*,i,/,-11%
COc1ccc(-c2[nH]c(-c3ccccc3)nc2SCC(=O)NC2CCCC2)cc1,10µM*!,-6%,2%,-3%
COc1ccccc1C(=O)Nc1ccccc1C(=O)OCc1cc(=O)n2c(C)csc2n1,13%,i,/,-6%
S=C1SCN(Cc2cccs2)CN1Cc1cccs1,?,-14%,10%,?
SMILES,GLP-1R inv ag,PTHR1 agonist,GLP-1R agonist,HEK293 tox
COc1ccc(OC)c(NC(=O)CSCc2cnn(-c3ccccc3)c2-n2cccc2)c1,11µM*,-18%[57.5 µM],9%,-3%
CCN(CC)C(=O)Cn1c(=O)n(CC(=O)N2CCCCC2)c(=O)c2sccc21,8%,i,-2%,-19%
CCCC(C)NC(=O)c1nc(-c2ccccc2)n(-c2ccccc2)n1 (configuration not stated),8.9µM*,i,24%,-1%
Cc1ccc(C)c(NS(=O)(=O)c2ccc(NC(=O)CSc3ccc(Cl)cc3)cc2)c1,?,i,8%,-10%
O=C(c1cn(CCOc2ccccc2F)c2ccccc12)C1CCCCC1,-17%,-9%,/,-4%
CCOc1cc(/C=N/N=C(N)N)ccc1OCc1ccc(Cl)cc1,11µM*,i,-32%,?
Cc1ccc(-c2c(C(=O)N/N=C/c3c[nH]c4ccccc34)nnn2-c2nonc2N)cc1,3.2µM*,i,-4%,-5%
COc1ccc(-n2cnc3cc(C(=O)NC4CCCCCC4)ccc32)cc1,?,-41%,/,-18%
Cc1ccc(C(=O)/C=C/c2cn(CC(O)CN3CCc4ccccc43)c3ccccc23)cc1 (configuration not stated),?,-17%,/,-11%
O=C(Nc1ccncc1)Nc1cccc(Cl)c1,?,-1%,-4%,13%
COc1cccc(NC(=O)CSc2nnc3scc(-c4ccc(Cl)cc4)n23)c1,5%,-82%,/,2%
Oc1ccc(Br)cc1CNc1cnc2ccccc2c1,11µM*,-39%,-5%,-8%
Cc1ccc(C)c(NC(=O)CCC(=O)NNS(=O)(=O)c2ccc(Cl)cc2)c1,-7%,10%,-4%,0%
Cc1nc2cccnc2n1C1CCN(S(=O)(=O)N(C)C)CC1,-6%,i,/,13%
c1ccc(Oc2ccccc2-c2cc(NCCc3cccnc3)n3nccc3n2)cc1,21%,-4%,6%,1%
COc1ccc(-c2cc(C#N)nc(N3CCN(C)CC3)n2)cc1,?,i,7%,-4%
O=C(Nc1ccc2ccccc2c1)C(C1CC1)n1c(=O)c(-c2cc3ccccc3[nH]2)nc2ccccc21 (configuration not stated),5µM*,i,/,i
Cc1cc(C)nc(-n2nc(C)cc2NC(=O)CN2CCc3ccccc3C2)n1,?,i,10%,5µM*
COC(=O)c1cc(CSC(=N)N)ccc1OCCC(C)C,10µM*,i,14%,?
Clc1ccc(CNc2nc(CN3CCOCC3)nc3scc(-c4ccccc4)c23)cc1,3.2µM*,-37%,-3%,?
CC(=O)c1ccc(N2CCc3ccccc3C2)c([N+](=O)[O-])c1,3.2µM*,-16%,-2%,-19%
CC1CCCN(c2ncnc3c2cnn3-c2ccc(F)cc2)C1 (configuration not stated),8.9µM*,-38%,/,-4%
O=C(COc1ccc2ccccc2c1Br)N1CCCCC1,10µM*,-14%,9%,4%
Cc1cc(C)n(-c2nc(NCC(C)O)c3c4c(sc3n2)COC(C)(C)C4)n1 (configuration not stated),0%,i,-1%,?
Cc1ccc(C(=O)Nc2ccc(C(=O)O)cc2)cc1S(=O)(=O)N1CCC(C)CC1,3%,i,/,0%
CCCOc1ccc(C(O)C(CN2CCOCC2)c2ccccc2)cc1 (configuration not stated),?,-4%[57.5 µM],-9%,-7%
